Measured values: PubChem BioAssay (EPA / NIEHS)
Inconclusive results are not listed. Calls of active or inactive are those of the source. Rule for the calls, unless noted: active = hit-call score of the fitted dose curve at least 0.9, where 1 is the maximum; inactive = score below 0.9.

Experiments:
[1] = molecular target: Bile acid receptor (Homo sapiens) (UniProt Q96RI1); assay: ATG_FXR_TRANS: Attagene TRANS-FACTORIAL HepG2 Assay for Farnesoid X Receptor (FXR) (AID 2282979; active = hit-call score of the fitted dose curve at least 0.9, where 1 is the maximum;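 note: hits raise reporter mRNA above DMSO so AC50 marks FXR activation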); details: HepG2 Attagene TRANS FXR-GAL4 reporter transcription
Summary of the method: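 Reporter transcripts from transfected HepG2 cells were measured 24 h after dosing, using RT-PCR with capillary electrophoresis of 6-FAM-labelled fragments. The read-out reflects activity of exogenous FXR-Gal4 chimera on GAL4-UAS units, with induction relative to DMSO.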

[2] = molecular target: Oxysterols receptor LXR-beta (Homo sapiens) (UniProt P55055); assay: ATG_LXRb_TRANS: Attagene TRANS-FACTORIAL HepG2 Assay for human Liver X Receptor beta (LXRb) (AID 2282981; active = hit-call score of the fitted dose curve at least 0.9, where 1 is the maximum); details: HepG2 Attagene TRANS GAL4-LXRb reporter, mRNA
Summary of the method: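 In this TRANS format, exogenous chimeric NR-Gal4 protein activity, not endogenous factors, drives reporter expression in transfected human HepG2 cells. Exposure lasted 24 h; reporter mRNA was read by fluorescent capillary electrophoresis.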

[3] = molecular target: Hepatocyte nuclear factor 4-alpha (Homo sapiens) (UniProt P41235); assay: ATG_HNF4a_TRANS: Attagene TRANS-FACTORIAL HepG2 Assay for human Hepatocyte Nuclear Factor 4 alpha (HNF4a) (AID 2282982; active = hit-call score of the fitted dose curve at least 0.9, where 1 is the maximum); details: HepG2 HNF4a transactivation reporter, mRNA readout
Summary of the method: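 Cells used were human HepG2, transiently carrying GAL4-UAS reporter units read out against exogenous NR-GAL4 chimeras. Reporter transcript levels after 24 h dosing were quantified by fluorescent RT-PCR and capillary electrophoresis.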

[4] = ATG_M_32_TRANS: Attagene TRANS-FACTORIAL HepG2 Assay for M32 Transcription Factor (Internal Marker) (AID 2282984; active = hit-call score of the fitted dose curve at least 0.9, where 1 is the maximum;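 note: transcript level of a background control reporter unit measured by RT-PCR and capillary electrophoresis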); details: HepG2 Attagene TRANS M32 internal marker reporter
Summary of the method: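 Human hepatoma HepG2, transient MRTU transfection, 24 h treatment. RNA → RT-PCR → fluorescent primer extension → HpaI digest (2 h, 37 C) → CE. Positive-direction fit vs DMSO.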

[5] = molecular target: Nuclear receptor subfamily 4 group A member 2 (Homo sapiens) (UniProt P43354); assay: ATG_NURR1_TRANS: Attagene TRANS-FACTORIAL HepG2 Assay for human Nuclear Receptor Related Protein 1 (NURR1) (AID 2282985; active = hit-call score of the fitted dose curve at least 0.9, where 1 is the maximum); details: HepG2 Attagene TRANS reporter, mRNA readout
Summary of the method: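 After 24 h chemical dosing, total RNA from transiently transfected HepG2 cells was reverse-transcribed and reporter cDNA PCR-amplified, FAM-labelled and analysed by capillary electrophoresis. Activity fitted in positive direction, DMSO as negative control.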

[6] = molecular target: Nuclear respiratory factor 1 (Homo sapiens) (UniProt Q16656); assay: ATG_NRF1_CIS: Attagene CIS-FACTORIAL HepG2 Assay for human Nuclear Respiratory Factor 1 (NRF1) Orphan Gene (AID 2282987); details: HepG2 NRF1 cis-element reporter, Attagene multiplex; actives raise or lower the signal
Summary of the method: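 Cells (HepG2, transient MRTU transfection) are exposed to compound for 24 h, then RNA isolated and reporter mRNA amplified and fluorescently labelled. Fragments are separated by capillary electrophoresis; signal change is fitted bidirectionally relative to DMSO.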

[7] = ATG_NFI_CIS: Attagene CIS-FACTORIAL HepG2 Assay for human Nuclear Factor I (NFI) (AID 2282989); details: HepG2 cis-regulatory reporter, NFI response element transcription; actives raise or lower the signal
Summary of the method: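 Read-out: reporter mRNA via RT-PCR plus capillary electrophoresis with fluorescence detection. Transiently transfected HepG2 (endogenous TF activity on cis promoters), 24 h compound exposure; gain or loss of signal fitted against DMSO.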

[8] = molecular target: Myc proto-oncogene protein (Homo sapiens) (UniProt P01106); assay: ATG_Myc_CIS: Attagene CIS-FACTORIAL HepG2 Assay for human Myelocytomatosis (Myc) Proto-Oncogene Transcription Factor (AID 2282990); details: HepG2, Attagene cis-reporter transcription factor activity; actives raise or lower the signal
Summary of the method: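 DMSO-normalised, bidirectionally fitted reporter mRNA signal. HepG2 cells transfected with cis reporter constructs, treated 24 h; transcripts detected by RT-PCR, 6-FAM primer extension and CE.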

[9] = ATG_NRF2_ARE_CIS: Attagene CIS-FACTORIAL HepG2 Assay for human Nuclear Factor Erythroid 2 Related Factor 2 (NFR2) response to Antioxidant Response Elements (ARE) (AID 2282992); details: HepG2 Attagene ARE/NRF2 reporter, transcription factor activity; actives raise or lower the signal;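 for AC50: reporter mRNA level measured by RT-PCR and capillary electrophoresis fluorescence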
Summary of the method: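 Transient MRTU transfection of HepG2; 24 h compound exposure; TriZol RNA, RT with oligo(dT), PCR, 6-FAM primer extension, HpaI cut, CE. Bidirectional fit vs DMSO.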

[10] = ATG_Oct_MLP_CIS: Attagene CIS-FACTORIAL HepG2 Assay for human Octamer-Binding Transcription Factor (Oct) (AID 2282993); details: HepG2 Attagene cis-factorial Oct reporter, mRNA; actives raise or lower the signal
Summary of the method: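 Read-out: reporter mRNA via RT-PCR plus capillary electrophoresis of 6-FAM-labelled fragments. Transiently transfected HepG2, 24 h exposure, endogenous TF activity on cis elements. Gain or loss of signal fitted relative to DMSO.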

[11] = molecular target: Oxysterols receptor LXR-alpha (Homo sapiens) (UniProt Q13133); assay: ATG_LXRa_TRANS: Attagene TRANS-FACTORIAL HepG2 Assay for human Liver X Receptor alpha (LXRa) (AID 2282980; active = hit-call score of the fitted dose curve at least 0.9, where 1 is the maximum); details: HepG2 Attagene TRANS reporter, LXRa transactivation
Summary of the method: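 Chemical-induced reporter mRNA measured by RT-PCR with fluorescent labelling and capillary electrophoresis after 24 h dosing of transiently transfected HepG2 cells expressing exogenous NR-Gal4 chimeras; increases scored against DMSO baseline.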

[12] = molecular target: Transcriptional activator Myb (Homo sapiens) (UniProt P10242); assay: ATG_Myb_CIS: Attagene CIS-FACTORIAL HepG2 Assay for human Myeloblastosis (Myb) Proto-Oncogene Transcription Factor (AID 2282986); details: HepG2 Attagene CIS-FACTORIAL Myb reporter transcription; actives raise or lower the signal
Summary of the method: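 Transiently transfected HepG2 cells, treated 24 h. Reporter mRNA quantified by RT-PCR/capillary electrophoresis; bidirectional fit relative to DMSO.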

[13] = ATG_NF_kB_CIS: Attagene CIS-FACTORIAL HepG2 Assay for human Nuclear Factor Kappa B (NF-kB) (AID 2282991); details: HepG2 Attagene cis-factorial NF-kB reporter mRNA; actives raise or lower the signal
Summary of the method: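 Measures mRNA induction of an NF-kB-responsive cis-element reporter in HepG2 cells transfected with multiple reporter units, sampled 24 h post-dosing; quantified by fluorescence after RT-PCR and capillary electrophoresis, fitted for activation or inhibition against DMSO.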

[14] = molecular target: Cellular tumor antigen p53 (Homo sapiens) (UniProt P04637); assay: ATG_p53_CIS: Attagene CIS-FACTORIAL HepG2 Assay for human p53 Transcription Factor (AID 2282994); details: HepG2 p53 cis-element reporter, Attagene mRNA; actives raise or lower the signal
Summary of the method: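 HepG2, transient MRTU transfection (cis promoter elements, endogenous TFs); 24 h dosing; RNA isolation, RT-PCR, 6-FAM primer extension, HpaI digest, CE fluorescence; bidirectional fit vs DMSO.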

[15] = ATG_M_06_TRANS: Attagene TRANS-FACTORIAL HepG2 Assay for M06 Transcription Factor (Internal Marker) (AID 2282983; active = hit-call score of the fitted dose curve at least 0.9, where 1 is the maximum); details: HepG2 Attagene TRANS M06 internal marker reporter
Summary of the method: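 Cells: HepG2, transient multi-reporter transfection. Exposure: 24 h. Detection: RT-PCR, 6-FAM labelling, HpaI digestion (2 h, 37 °C), capillary electrophoresis. Baseline: DMSO.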

[16] = BSK_3C_TissueFactor: BioMAP Diversity Plus: 3C Assay for Tissue Factor Biomarker Activity (AID 2282997); details: BioMAP 3C HUVEC, tissue factor biomarker readout; actives raise or lower the signal
Summary of the method: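 Dosing of human umbilical vein endothelial cells preceded a 24 h incubation. Tissue Factor was then read by ELISA, with increases and decreases both scored relative to DMSO controls.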

[17] = BSK_3C_uPAR: BioMAP Diversity Plus: 3C Assay for Urokinase-type plasminogen activator receptor (uPAR) Biomarker Activity (AID 2282998); details: BioMAP 3C HUVEC, uPAR biomarker ELISA; actives raise or lower the signal
Summary of the method: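 HUVEC primary cells; 24 h post-dose; uPAR by ELISA; gain or loss of signal fitted bidirectionally vs DMSO baseline.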

[18] = BSK_3C_VCAM1: BioMAP Diversity Plus: 3C Assay for Vascular cell adhesion molecule 1 (VCAM1) Biomarker Activity (AID 2282999); details: BioMAP 3C HUVEC, VCAM1 ELISA, cytokine-stimulated; actives raise or lower the signal
Summary of the method: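 Human umbilical vein endothelial cells were dosed with compound for 24 h, after which cell-surface VCAM-1 was quantified by ELISA. Bidirectional curve fitting used DMSO as negative control and activity baseline.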

[19] = BSK_4H_Eotaxin3: BioMAP Diversity Plus: 4H Assay for Eotaxin 3 Biomarker Activity (AID 2283000); details: primary human endothelial cells (HUVEC); actives raise or lower the signal
Summary of the method: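 Human umbilical vein endothelial cells (BSK_4H system) dosed with test chemical; Eotaxin-3 (CCL26) measured by ELISA 24 h after dosing. Bidirectional curve fitting relative to DMSO negative control as baseline.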

Measured: AC50

Sequence of Nuclear receptor subfamily 4 group A member 2 (Homo sapiens) (P43354 whole entry, looked up): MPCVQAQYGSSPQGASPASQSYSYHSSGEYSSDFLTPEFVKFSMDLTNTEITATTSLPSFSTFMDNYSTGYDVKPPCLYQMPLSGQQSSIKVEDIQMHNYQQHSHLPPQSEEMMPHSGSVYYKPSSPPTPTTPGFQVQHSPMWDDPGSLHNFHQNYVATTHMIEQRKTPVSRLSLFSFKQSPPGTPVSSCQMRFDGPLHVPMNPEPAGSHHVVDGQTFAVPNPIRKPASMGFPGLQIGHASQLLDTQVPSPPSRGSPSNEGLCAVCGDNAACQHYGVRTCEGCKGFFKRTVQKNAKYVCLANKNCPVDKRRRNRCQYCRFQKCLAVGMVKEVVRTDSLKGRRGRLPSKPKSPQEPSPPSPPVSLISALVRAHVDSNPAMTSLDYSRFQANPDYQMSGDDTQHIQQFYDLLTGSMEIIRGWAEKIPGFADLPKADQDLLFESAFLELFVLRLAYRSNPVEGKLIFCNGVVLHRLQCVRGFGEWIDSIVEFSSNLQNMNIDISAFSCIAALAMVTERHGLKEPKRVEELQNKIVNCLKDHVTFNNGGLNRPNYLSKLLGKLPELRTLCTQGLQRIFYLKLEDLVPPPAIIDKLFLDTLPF
Sequence of Nuclear respiratory factor 1 (Homo sapiens) (Q16656 whole entry, looked up, the tested form may be a part): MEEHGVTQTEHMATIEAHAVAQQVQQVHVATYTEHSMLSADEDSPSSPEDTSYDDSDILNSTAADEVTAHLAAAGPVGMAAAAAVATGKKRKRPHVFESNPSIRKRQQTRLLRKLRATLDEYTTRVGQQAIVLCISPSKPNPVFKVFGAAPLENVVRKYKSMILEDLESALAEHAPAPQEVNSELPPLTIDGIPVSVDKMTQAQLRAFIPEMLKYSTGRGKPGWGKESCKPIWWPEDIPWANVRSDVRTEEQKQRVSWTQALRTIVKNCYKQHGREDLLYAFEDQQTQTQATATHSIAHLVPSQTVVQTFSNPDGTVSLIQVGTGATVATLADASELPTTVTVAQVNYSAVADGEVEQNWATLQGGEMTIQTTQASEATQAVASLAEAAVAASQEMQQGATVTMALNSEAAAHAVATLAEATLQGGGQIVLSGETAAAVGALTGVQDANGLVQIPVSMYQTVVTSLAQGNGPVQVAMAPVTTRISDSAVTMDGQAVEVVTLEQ
Sequence of Oxysterols receptor LXR-alpha (Homo sapiens) (Q13133 whole entry, looked up, the tested form may be a part): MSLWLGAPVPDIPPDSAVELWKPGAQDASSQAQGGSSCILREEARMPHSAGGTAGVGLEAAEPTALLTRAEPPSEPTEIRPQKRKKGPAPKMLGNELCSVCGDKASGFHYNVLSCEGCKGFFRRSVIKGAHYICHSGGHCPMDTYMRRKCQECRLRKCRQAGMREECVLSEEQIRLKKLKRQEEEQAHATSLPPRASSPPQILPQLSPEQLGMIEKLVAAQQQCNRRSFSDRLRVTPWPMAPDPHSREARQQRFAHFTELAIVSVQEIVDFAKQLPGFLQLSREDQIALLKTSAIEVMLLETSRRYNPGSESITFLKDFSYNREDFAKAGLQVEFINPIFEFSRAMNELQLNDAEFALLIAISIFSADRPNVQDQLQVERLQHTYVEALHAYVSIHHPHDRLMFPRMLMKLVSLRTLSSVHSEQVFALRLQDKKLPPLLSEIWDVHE
Sequence of Cellular tumor antigen p53 (Homo sapiens) (P04637 whole entry, looked up): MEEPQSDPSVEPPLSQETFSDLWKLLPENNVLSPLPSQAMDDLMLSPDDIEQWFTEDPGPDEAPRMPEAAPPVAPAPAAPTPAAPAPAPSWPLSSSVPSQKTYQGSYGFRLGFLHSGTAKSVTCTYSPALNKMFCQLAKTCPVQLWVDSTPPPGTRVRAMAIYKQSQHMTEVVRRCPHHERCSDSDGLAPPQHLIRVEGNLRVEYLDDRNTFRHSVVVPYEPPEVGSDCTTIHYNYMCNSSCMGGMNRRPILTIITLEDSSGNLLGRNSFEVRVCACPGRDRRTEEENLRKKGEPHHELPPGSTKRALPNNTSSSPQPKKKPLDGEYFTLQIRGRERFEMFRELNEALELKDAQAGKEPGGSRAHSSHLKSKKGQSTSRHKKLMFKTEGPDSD
Sequence of Oxysterols receptor LXR-beta (Homo sapiens) (P55055 whole entry, looked up, the tested form may be a part): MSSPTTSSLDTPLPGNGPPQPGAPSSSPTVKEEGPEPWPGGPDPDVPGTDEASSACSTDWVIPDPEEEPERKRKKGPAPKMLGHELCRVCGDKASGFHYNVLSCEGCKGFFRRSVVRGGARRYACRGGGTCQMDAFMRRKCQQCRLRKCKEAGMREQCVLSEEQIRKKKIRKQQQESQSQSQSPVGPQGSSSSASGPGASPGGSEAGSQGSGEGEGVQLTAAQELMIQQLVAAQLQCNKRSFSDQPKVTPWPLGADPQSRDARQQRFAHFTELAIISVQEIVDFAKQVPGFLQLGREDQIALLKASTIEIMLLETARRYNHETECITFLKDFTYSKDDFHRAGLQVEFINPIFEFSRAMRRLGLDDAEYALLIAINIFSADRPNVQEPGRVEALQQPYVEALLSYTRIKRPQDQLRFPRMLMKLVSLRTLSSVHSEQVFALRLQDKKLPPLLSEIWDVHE
Sequence of Bile acid receptor (Homo sapiens) (Q96RI1 whole entry, looked up, the tested form may be a part): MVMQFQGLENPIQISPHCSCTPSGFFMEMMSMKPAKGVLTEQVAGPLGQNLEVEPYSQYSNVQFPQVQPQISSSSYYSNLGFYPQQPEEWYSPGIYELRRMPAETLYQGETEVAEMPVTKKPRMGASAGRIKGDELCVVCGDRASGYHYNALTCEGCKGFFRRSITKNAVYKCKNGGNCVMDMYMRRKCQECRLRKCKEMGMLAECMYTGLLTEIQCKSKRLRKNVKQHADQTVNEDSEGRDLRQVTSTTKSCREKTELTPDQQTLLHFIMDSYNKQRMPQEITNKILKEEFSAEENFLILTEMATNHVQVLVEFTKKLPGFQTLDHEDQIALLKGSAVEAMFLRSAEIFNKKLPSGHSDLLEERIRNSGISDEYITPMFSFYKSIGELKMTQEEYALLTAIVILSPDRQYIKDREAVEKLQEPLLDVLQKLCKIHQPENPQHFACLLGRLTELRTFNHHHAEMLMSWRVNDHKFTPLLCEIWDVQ
Sequence of Transcriptional activator Myb (Homo sapiens) (P10242 whole entry, looked up): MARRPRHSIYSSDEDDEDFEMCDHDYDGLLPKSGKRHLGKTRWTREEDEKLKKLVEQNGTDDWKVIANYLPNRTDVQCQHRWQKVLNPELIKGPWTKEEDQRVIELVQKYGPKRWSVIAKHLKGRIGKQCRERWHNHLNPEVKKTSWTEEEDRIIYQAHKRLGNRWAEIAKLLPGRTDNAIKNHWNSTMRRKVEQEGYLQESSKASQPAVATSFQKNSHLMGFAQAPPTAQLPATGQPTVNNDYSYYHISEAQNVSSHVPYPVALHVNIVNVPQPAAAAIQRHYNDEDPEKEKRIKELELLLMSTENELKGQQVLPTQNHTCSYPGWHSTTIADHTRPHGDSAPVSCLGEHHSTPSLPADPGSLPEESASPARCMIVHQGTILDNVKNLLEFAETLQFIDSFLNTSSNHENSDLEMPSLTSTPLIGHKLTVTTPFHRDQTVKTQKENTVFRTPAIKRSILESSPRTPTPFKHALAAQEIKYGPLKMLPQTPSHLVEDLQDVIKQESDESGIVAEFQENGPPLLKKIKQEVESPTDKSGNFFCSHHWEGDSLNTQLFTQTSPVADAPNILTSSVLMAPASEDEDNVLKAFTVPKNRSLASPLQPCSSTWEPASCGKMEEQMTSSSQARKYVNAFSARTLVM
Sequence of Myc proto-oncogene protein (Homo sapiens) (P01106 whole entry, looked up): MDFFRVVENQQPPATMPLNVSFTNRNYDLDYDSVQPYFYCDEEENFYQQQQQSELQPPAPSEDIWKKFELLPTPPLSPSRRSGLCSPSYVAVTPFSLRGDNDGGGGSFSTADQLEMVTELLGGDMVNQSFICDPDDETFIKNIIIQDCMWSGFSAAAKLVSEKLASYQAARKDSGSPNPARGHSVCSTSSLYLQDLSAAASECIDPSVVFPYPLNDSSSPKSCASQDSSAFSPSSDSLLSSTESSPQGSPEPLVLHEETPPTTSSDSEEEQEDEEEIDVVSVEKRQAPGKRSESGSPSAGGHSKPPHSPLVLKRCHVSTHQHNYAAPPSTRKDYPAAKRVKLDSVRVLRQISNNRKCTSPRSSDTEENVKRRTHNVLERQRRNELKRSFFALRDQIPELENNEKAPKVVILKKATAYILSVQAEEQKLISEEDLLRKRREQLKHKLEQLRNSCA
Sequence of Hepatocyte nuclear factor 4-alpha (Homo sapiens) (P41235 whole entry, looked up, the tested form may be a part): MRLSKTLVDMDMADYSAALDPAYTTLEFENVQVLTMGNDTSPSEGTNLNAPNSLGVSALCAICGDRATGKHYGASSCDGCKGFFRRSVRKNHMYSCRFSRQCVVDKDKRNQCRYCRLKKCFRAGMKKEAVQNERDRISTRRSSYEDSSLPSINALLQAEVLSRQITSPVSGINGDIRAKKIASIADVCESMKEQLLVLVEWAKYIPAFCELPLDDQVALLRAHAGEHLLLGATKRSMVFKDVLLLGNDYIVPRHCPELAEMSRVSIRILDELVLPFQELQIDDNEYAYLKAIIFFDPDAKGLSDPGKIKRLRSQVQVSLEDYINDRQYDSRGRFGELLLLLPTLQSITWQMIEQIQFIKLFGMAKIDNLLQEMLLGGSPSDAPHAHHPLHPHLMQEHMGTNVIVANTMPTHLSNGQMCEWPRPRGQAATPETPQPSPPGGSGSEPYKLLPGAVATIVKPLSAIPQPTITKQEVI

O=C1CCCCCN1SSN1CCCCCC1=O
inactive: [1] | [2] | [3] | [4] | [5] | [6] | [8] | [10]
active: [7] 153 µM | [9] 42.9 µM

CC1=Nc2ccc3ccccc3c2C1(C)C
active: [9] 100 µM
not listed: [3] | [15] | [16] | [17] | [18] | [19]
inactive: all other assays above

O=C(Cl)c1cc(C(=O)Cl)cc(C(=O)Cl)c1
active: [9] 158 µM | [16] 12.2 µM | [17] 10.2 µM | [18] 12.7 µM | [19] 25.8 µM
not listed: [2] | [3] | [5] | [11]
inactive: all other assays above

COc1ccc([C@@H]2CC(=O)c3c(O)cc(O[C@@H]4O[C@H](CO[C@@H]5O[C@@H](C)[C@H](O)[C@@H](O)[C@H]5O)[C@@H](O)[C@H](O)[C@H]4O)cc3O2)cc1OC
inactive: [1] | [15] | [12] | [6] | [7] | [9] | [10] | [14]

COCC(C)N (configuration not stated)
inactive: [1] | [11] | [4] | [5] | [12] | [7] | [13] | [10] | [14]

Nc1ccc(-c2ccc(F)cc2)cc1
inactive: [1] | [3] | [4] | [12] | [6] | [8] | [13] | [9] | [10] | [14]

O=C(/C=C/C=C/c1ccc2c(c1)OCO2)N1CCCCC1
active: [9] 47.4 µM
not listed: [2] | [3] | [11] | [16] | [17] | [18] | [19]
inactive: all other assays above

C=COCCCC
inactive: [1] | [2] | [6] | [13] | [9] | [10] | [14]

CCCCCCC(O)CO (configuration not stated)
not listed: [2] | [4] | [12] | [13] | [16] | [17] | [18] | [19]
inactive: all other assays above

CC(C)(C)C(=O)C=Cc1ccc(Cl)cc1
active: [11] 26.1 µM | [7] 48.8 µM | [14] 59 µM
inactive: [1] | [2] | [4] | [5] | [6] | [8] | [13] | [9]

CCCCC(CC)CCC(CC(C)C)OS(=O)(=O)O (configuration not stated)
active: [9] 100 µM
inactive: [1] | [2] | [15] | [4] | [5] | [6] | [7] | [8] | [10] | [14]

CC(C)(C)c1ccc(OC(=O)c2ccccc2O)cc1
not listed: [4] | [9] | [11] | [16] | [17] | [18] | [19]
inactive: all other assays above

CC(=O)Oc1ccc(C(C)=O)cc1
not listed: [3] | [11] | [13] | [15] | [16] | [17] | [18] | [19]
inactive: all other assays above

CCc1c(C(=O)O)c(=O)cnn1-c1ccc(Cl)cc1
inactive: [1] | [4] | [5] | [12] | [6] | [7] | [8] | [13] | [9] | [14]

CCCCCCCCc1ccc(Nc2ccc(CCCCCCCC)cc2)cc1
not listed: [2] | [12] | [15]
inactive: all other assays above

O=c1n(CCO)c(=O)n(CCO)c(=O)n1CCO
inactive: [1] | [11] | [3] | [4] | [12] | [7] | [8] | [13] | [9] | [10]

CCOC(=O)CC
not listed: [10] | [11] | [13] | [16] | [17] | [18] | [19]
inactive: all other assays above

NC(=O)c1ccccc1O
not listed: [4] | [5] | [8] | [11] | [16] | [17] | [18] | [19]
inactive: all other assays above

C/C=C\C/C=C/CCCCCCCCOC(C)=O
active: [13] 42.8 µM | [9] 26.8 µM | [10] 39.5 µM | [14] 162 µM | [16] 9.54 µM | [18] 26 µM | [19] 28.9 µM
not listed: [2] | [11] | [12]
inactive: all other assays above

Cc1ccc(OC(=O)CC(C)C)cc1
inactive: [1] | [2] | [15] | [4] | [5] | [12] | [7] | [8] | [9] | [10]

CCN(CCO)c1cccc(C)c1
not listed: [2] | [3] | [11] | [15] | [16] | [17] | [18] | [19]
inactive: all other assays above

O=Cc1ccc(CO)o1
not listed: [2] | [3] | [11] | [13] | [16] | [17] | [18] | [19]
inactive: all other assays above
